In PubChem BioAssay AID521 (Sanford-Burnham Center for Chemical Genomics, 2006) one finds inhibition data, which are given here for 5 molecules.

The campaign covered roughly 110,000 compounds. About 730 (0.66%) were called active. The entries come from a sample that favours actives as a whole. Unmarked numbers belong to inactive results. No stated cut-off is given here; in the data, active means inhibition above about 50%; inconclusive means no clear call, values can overlap the other calls; inactive means below that.

The target of the test is Tyrosine-protein phosphatase non-receptor type 7 (Homo sapiens) (UniProt P35236). The test is described as follows: HePTP tyrosine phosphatase activity blockers – biochemical, absorbance, leukemia target, primary screen (AID 521).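 Further: plate controls were vehicle for no effect and reference inhibitor for full effect.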 The note with it: recombinant HePTP phosphatase activity, OD absorbance; at 20 µM; hits give high values.
Chain of Tyrosine-protein phosphatase non-receptor type 7 (Homo sapiens) (P35236 whole entry, looked up): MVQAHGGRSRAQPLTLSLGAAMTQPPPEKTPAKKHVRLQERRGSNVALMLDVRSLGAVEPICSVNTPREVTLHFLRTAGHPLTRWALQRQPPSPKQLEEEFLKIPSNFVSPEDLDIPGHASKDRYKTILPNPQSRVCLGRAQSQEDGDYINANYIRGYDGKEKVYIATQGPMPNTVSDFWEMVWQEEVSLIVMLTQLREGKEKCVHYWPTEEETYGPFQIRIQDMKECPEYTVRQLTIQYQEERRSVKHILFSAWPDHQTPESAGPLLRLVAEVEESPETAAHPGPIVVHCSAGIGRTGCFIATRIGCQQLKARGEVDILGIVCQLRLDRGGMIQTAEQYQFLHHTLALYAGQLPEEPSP
With `C=CCN1C(=O)/C(=C\c2cccn2-c2cccc([N+](=O)[O-])c2)C(=O)NC1=S`, the inhibition was 98.9% (active). With `C=CCSc1nc2ccccc2c(=O)n1-c1ccccc1OC` the figure was 11.5%; with `COc1cccc(CN2CCN(C(=O)COc3ccccc3)CC2)c1OC`, 3.3%; with `CCOP(=O)(OCC)C(=C(Cl)Cl)C(C(=O)OC)C(=O)OC`, 11.5%. With `CCOc1cc(C=C2C(=O)NC(=O)NC2=O)cc(Br)c1OCCOc1ccccc1C` the figure was 3.9%.

One may read the inhibition as the share of the control response that was lost under treatment.
